Results as given in PubChem BioAssay AID588848 (Broad Institute, 2011).
Measured potencies and affinities stand elsewhere. Records with an inconclusive call do not appear.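 Rule for the calls: active = fitted half-maximal inhibiting dose no more than ten times the top valid dose tested; inconclusive = flat activity from -30 to -70%, or unreliable curve fit; inactive = the rest.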

target: CAAX prenyl protease 2 (Homo sapiens) (UniProt Q9Y256); assay: human Rce1 protease inhibitors, dose response, biochemical, plate reader, dry powder samples (AID 588848); details: yeast membranes expressing human Rce1, fluorogenic peptide cleavage; series mostly up to 30 µM; activity change, negative = inhibition: at the top concentration
Sequence (Q9Y256 whole entry, looked up): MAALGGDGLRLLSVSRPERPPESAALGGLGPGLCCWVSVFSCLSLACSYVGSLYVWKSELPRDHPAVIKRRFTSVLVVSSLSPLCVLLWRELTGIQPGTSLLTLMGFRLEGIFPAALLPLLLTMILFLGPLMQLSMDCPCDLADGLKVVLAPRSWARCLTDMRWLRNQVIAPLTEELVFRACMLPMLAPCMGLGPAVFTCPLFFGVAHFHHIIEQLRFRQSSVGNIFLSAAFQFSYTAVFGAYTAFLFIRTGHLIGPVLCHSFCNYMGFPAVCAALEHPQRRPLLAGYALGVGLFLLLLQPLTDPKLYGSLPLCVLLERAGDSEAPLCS

Activity change, negative = inhibition, inactive:
CCOc1cccc(-c2c(C(=O)N/N=C/c3cccs3)nnn2-c2nonc2N)c1 14%
COc1ccc(-n2c(SCc3ccc([N+](=O)[O-])cc3)nnc2-c2ccc(C)cc2)cc1 7.73%
Cc1ccc(NC(=O)CCc2ccc(S(=O)(=O)NC3CCCCC3)cc2)cc1 9.46%
CN(C(=O)COC(=O)c1cn(-c2ccccc2)nc1-c1ccccc1)C1CCS(=O)(=O)C1 (stereo not given) -2.52%
CCCOc1ccc(-c2c(C(=O)N/N=C/c3cccs3)nnn2-c2nonc2N)cc1 16.2%
Cc1cccc(-c2nnc(SCc3ccc(C#N)cc3)n2Cc2ccco2)c1 13.3%
CC(C)c1c(C(=O)N/N=C/c2cccc3ccccc23)nnn1-c1nonc1N 8.17%
Cc1ccc(SCc2c(C(=O)N/N=C/c3ccccc3)nnn2-c2nonc2N)cc1 10.5%
Nc1nonc1-n1nnc(C(=O)N/N=C/c2cccc(Cl)c2)c1CSc1ccc(Cl)cc1 18.1%
Cc1cc(N2CCN(C(c3ccccc3)c3ccccc3)CC2)n2ncnc2n1 -8.64%
